Most compounds without a hit are left out; they make up all but 2.5% or so of the library.
Env fusion inh: inhibitors of HIV Env-mediated cell fusion; 1.1% of 360,000 active; HeLa-JRFL Env/CEM21 cell fusion, luciferase; inhibition, % at 12.3 µM;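 active = mean replicate inhibition score of at least 50 and every replicate individually at or above 50; inconclusive = only one of the two criteria met; inactive = mean below 50 and not all replicates reaching 50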;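 also: 0% = plate neutral controls and 100% = maraviroc near 300 nM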
FXN GAA850 act: increases GAA850 frataxin promoter reporter activity; HEK293 lucGAA850 FXN promoter luciferase reporter, 24 h; percent of 10 µM SAHA response; activation, % at 6 µM; 0.56% of 360,000 active; AID 540364;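 active = activation above the average of all compounds screened plus 3 SD, cutoff fixed separately per campaign, cut at about 7.5% in these data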;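 also: 0% = DMSO wells and 100% = 10 µM SAHA wells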
PAX8 reporter: PAX8 transcriptional activity inhibition. inhibition, % at 12.6 µM. 1.2% of 360,000 active. RMG-I TPO-luciferase reporter, SteadyGlo, 24 h;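 active = mean replicate inhibition at least 60% with every replicate also reaching 60%; inconclusive = only one of the two criteria is met; inactive = mean below 60% and not all replicates reaching 60%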;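 also: luciferase light reporting Pax8 driven TPO promoter activity; plate controls were median of neutral control wells for no effect and mitoxantrone controls for full effect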
EWS-Fli block: inhibitors of EWS/Fli oncoprotein transcriptional activity; A673 NR0B1-luciferase reporter, viability-normalised; inhibition, % at 12.6 µM; 0.67% of 350,000 active;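 active = mean inhibition of at least 50% after viability correction, with every replicate also passing that limit; inconclusive = mean reaches 50% but only one of two replicates passes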;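 also: firefly luciferase signal divided by Alamar Blue viability fluorescence both relative to DMSO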
CFTR F508del cor: CFTR F508del correction in bronchial cells | CFBE cells, YFP halide quenching; stimulated with forskolin plus potentiator P3; % fluorescence drop versus neutral controls | activity (quench increase), % at 7.58 µM | 0.36% of 350,000 active;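 active = mean added fluorescence quench of at least 8% versus neutral control, with both replicates also reaching 8%; inconclusive = only one of the mean or replicate conditions met; inactive = mean below 8% and not both replicates reaching 8%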;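 also: cells transiently co-express mutant CFTR-F508del with the halide-sensitive YFP; corrector assay measuring rescue of mutant channel to the surface after 24 h compound exposure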
DNA binder FP: DNA binding small molecules; AID 720586; salmon sperm DNA acridine orange fluorescence polarization; shares compounds with EWS-Fli block; AC35, µM (doses to about 68 µM), inactives show top-dose activity change, negative = DNA binding; 2% of 640 active;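 active = fitted curve reaches a 35% signal fall AC35 below twice the sample's top valid tested dose, actives reach about 48 µM in these data; inactive = the rest, including activity in the rising direction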;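 also: lower polarization ratio signals compound binding to DNA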
The depositor's hits bear a star; u = inconclusive; x = not tested or not shown; ! = not active in a repeat; [ ] = dose if it differs, or a comment.

SMILES	Env fusion inh	FXN GAA850 act	PAX8 reporter	EWS-Fli block	CFTR F508del cor	DNA binder FP
O=C(C[C@H]1C[C@H](C(=O)N2CCCCC2)[C@@]2(CCc3ccccc3)c3[nH]c4ccc(Cl)cc4c3CCN2C1=O)NCCc1ccccn1	x	-3	x	x	x	x
COc1ccc2oc(C(=O)NCCc3ccccc3)c(C)c2c1	-7	-3	15	69*	1	-12%
Cc1ccc(OCCNC(=O)c2cccc(S(=O)(=O)NCc3ccccc3)c2)cc1	1	-6	24	56*	10*	-11%
COc1ccc2c3c([nH]c2c1)[C@@H](CO)N(C(C)=O)CC31CN(C(=O)Nc2ccccc2F)C1	x	x	x	-1	-2	x
Cc1ccc(/C=N/Nc2ccc3ccccc3n2)o1	-23	2	-4	53*	0	-2%
CC1=NC(=O)C(N=Nc2cccc(C(=O)O)c2)N1c1ccccc1 (centres undefined)	x	-4	x	64*	0	8%
COC(=O)C[C@@H]1CC[C@H]2[C@H](COc3ccc(NC(=O)Nc4ccc(C#N)cc4)cc3C(=O)N2C)O1	18[16.7 µM]	x	-2	87*	3	5%
COC(=O)C[C@@H]1CC[C@@H]2[C@@H](COc3ccc(NC(=O)Nc4ccccc4C)cc3C(=O)N2C)O1	5[16.7 µM]	x	13	66*	-3	-13%
Cc1cccc(N2CCN(C3C(=O)Nc4ccccc4-n4nnnc43)CC2)c1C (centres undefined)	7	x	31	54*	2	5%
COc1cc(/C=C/C(=O)CC(=O)/C=C/c2ccc(O)c(OC)c2)ccc1O	x	0	26	73*	2	40µM*
COc1ccc(C(=O)OCC(=O)Nc2ccc(Cl)c(C(F)(F)F)c2)c(OC)c1OC	8	1	-7	73*	x	6%
CC(=O)N1[C@H](CO)[C@H](c2ccc(-c3ccccc3)cc2)[C@@H]1CNC(=O)C1CC1	x	x	0	-1	-2	x
C[C@H](CO)N1C[C@H](C)[C@H](CN(C)S(=O)(=O)c2ccc(F)cc2)Oc2cc(C#Cc3ccncc3)ccc2S1(=O)=O	10[16.7 µM]	x	x	12	3	x
C[C@@H]1CCCCO[C@H](CN(C)C(=O)Nc2ccc(C(F)(F)F)cc2)[C@H](C)CN([C@@H](C)CO)C(=O)c2cc(NC(=O)CCC(F)(F)F)ccc2O1	u	x	53	1	1	x
Cc1cc(C)cc(OCC(=O)OCC(=O)Nc2cc(S(=O)(=O)N3CCOCC3)ccc2C)c1	4	2	-1	66*	-1	-12%
C[C@H]1CN([C@@H](C)CO)C(=O)Cc2cc(NC(=O)Nc3cccc4ccccc34)ccc2O[C@@H]1CN(C)S(=O)(=O)c1ccc(F)cc1	9[16.7 µM]	x	-5	12	-3	x
CO[C@@H]1CN(C)C(=O)c2ccc(NC(C)=O)cc2OC[C@@H](C)N(Cc2cc(-c3ccccc3)on2)C[C@H]1C	x	x	3	-4	1	x
CS(=O)(=O)Nc1ccc2c(c1)[C@@H]1C[C@H](CC(=O)NCc3ccc(Oc4ccccc4)cc3)O[C@H](CO)[C@@H]1O2	39[16.7 µM]	x	12	6	3	x
CC[C@@]1(C(=O)OC)N[C@H](CN(C)C(=O)C2CCCCC2)[C@@H]2C(=O)N(Cc3ccccc3)C(=O)[C@@H]21	51	5	1	-3	0	x
COc1ccc(S(=O)(=O)N(C)C[C@@H]2Oc3ccc(NS(=O)(=O)c4ccccc4)cc3CC(=O)N([C@H](C)CO)C[C@@H]2C)cc1	10[16.7 µM]	x	-31	2	1	x
COc1ccc(NC(=O)c2cc3ccccc3oc2=O)cc1	-130	1	-8	76*	-3	-11%
C(=N\Nc1ccc2ccccc2n1)/c1ccc2c(c1)OCCO2	u	-9	73*	86*	4	-14%
O=C(C[C@@H]1C[C@@H]2c3cc(NC(=O)C4CCOCC4)ccc3O[C@@H]2[C@@H](CO)O1)NCc1ccc(Oc2ccccc2)cc1	-8[16.7 µM]	x	28	35	0	x
Cn1c(CCN2CCCCC2)nc2cc(NS(=O)(=O)c3ccccc3)ccc21	-2	0	x	x	x	x
C[C@@H]1CCCCO[C@@H](CN(C)Cc2ccc(C(F)(F)F)cc2)[C@@H](C)CN([C@H](C)CO)C(=O)c2cc(NC(=O)Nc3ccc(F)cc3)ccc2O1	-19[16.7 µM]	x	19	3	-1	x
SMILES	Env fusion inh	FXN GAA850 act	PAX8 reporter	EWS-Fli block	CFTR F508del cor	DNA binder FP
O=C(COc1ccccc1)Nc1nc(-c2ccc(S(=O)(=O)N3CCOCC3)cc2)cs1	x	-4	x	x	x	x
CO[C@H]1CN(C)C(=O)c2cc(NC(=O)c3ccccc3F)ccc2OC[C@@H](C)N(CC2CCOCC2)C[C@H]1C	-9[16.7 µM]	x	x	0	-3	x
C[C@H](CO)N1C[C@H](C)[C@H](CN(C)S(=O)(=O)c2ccc(Cl)cc2)Oc2c(NC(=O)Nc3ccc(C(F)(F)F)cc3)cccc2C1=O	x	x	x	-3	-5	x
COc1ccccc1-c1cn(CC[C@H]2CC[C@@H](NC(=O)C3CCCC3)[C@@H](CO)O2)nn1	x	x	x	57*	-2	-16%
Cc1nnc(SCC(=O)Nc2ccccc2NC(=O)CSc2nnc(C)s2)s1	x	1	x	x	x	x
Cc1ccc(Cc2c(-c3ccco3)nc3c(C)cc(Br)cn23)cc1	8	x	34	54*	-1	13%
O=C(NCCc1ccc(F)cc1)c1cc([N+](=O)[O-])ccc1N1CCOCC1	-16	1	8	-2	2	x
O=C1C=C(c2ccc(F)cc2OCc2ccccc2)C[C@@H](c2ccc3c(c2)OCO3)C1	32	2	18	19	2	x
C(=N\Nc1nc2ccccc2[nH]1)/c1ccccn1	20	-9	62*	70*	0	0%
COc1ccc(/C=C2/SC(=S)N(CCCC(=O)Nc3ccccc3C(=O)O)C2=O)cc1	28	-12	38	64*	-1	0%
C[C@@H]1CN([C@H](C)CO)C(=O)Cc2cc(NC(=O)Nc3ccc(C(F)(F)F)cc3)ccc2O[C@H]1CN(C)S(=O)(=O)c1ccc(F)cc1	17[16.7 µM]	x	9	-1	1	x
O=C(Cc1nn[nH]n1)c1ccccc1O	12	1	15	68*	x	-2%
COc1ccc(C=C2CCc3ccccc3C2=O)cc1	12	x	-96	70*	2	2%
COc1cccc(Sc2ccccc2/C=N/NC(N)=O)c1	-46	-3	32	54*	8.8*	-14%
N#Cc1ccc(-c2ccc3c(c2)[C@H]2[C@H](CCN2C(=O)c2ccccc2F)[C@@H](CO)N3)cc1	x	x	2	17	0	x
CC(=O)N1CC2(C1)[C@H](c1ccc(-c3ccccc3C)cc1)[C@@H](CO)N2C(=O)CC1CC1	x	x	-1	-9	3	x
Cc1noc(C)c1NC(=O)N(C)C[C@@H]1OCCCC[C@H](C)Oc2ccc(NS(=O)(=O)c3ccccc3)cc2C(=O)N([C@@H](C)CO)C[C@@H]1C	-29[16.7 µM]	x	-30	-15	0	x
CCNC(=O)c1cccc(S(=O)(=O)N2CCCCCC2)c1	19	3	-12	67*	x	-20%
C[C@H](CO)N1C[C@H](C)[C@H](CN(C)C(=O)c2ccccc2F)Oc2ncc(C#C[C@@H](C)O)cc2C1=O	3[16.7 µM]	x	x	3	0	x
O=C(N[C@H]1CC[C@H](CCNC(=O)c2ccccc2F)O[C@@H]1CO)c1ccc2c(c1)OCO2	4[16.7 µM]	x	17	4	-1	x

Assay outcomes as filed in PubChem.
